Experimental data taken from the supplement of paper PMC10338343.
± gives the standard deviation.

These sequences were tested on MILI (PIWIL2) piRISC loaded with L1MC piRNA (26 nt) (assay: pre-steady-state target cleavage rate (min^-1); guide: L1MC piRNA 5'p-UAACUAAAUACUAUGCAAGCUGUAGG; MIWI and MILI are mouse PIWI proteins and EfPiwi is from a freshwater sponge; tags in brackets are library labels; higher = faster piRNA-guided slicing of the target). Details: auxiliary factor: 500 nM mouse GTSF1.
Method in brief: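 Active affinity-purified piRISC carrying one synthetic guide (1 nM) was mixed with a transcribed, DNA-blocked target RNA library […] in HEPES–potassium acetate buffer at 33 °C for 0–8 or 0–960 min, with or without 500 nM GTSF1 partner protein. Uncleaved targets were then sequenced and normalised to depth and to weakly complementary targets. Three trials were pooled, and k3 was capped at 0.0001 min^-1. A burst-and-steady-state fit was applied to obtain the pre-steady-state cleavage rate.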
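Further: 1 nM active piRISC with 0.1 nM target library at 33 °C single turnover.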

Row | Sequence | pre-steady-state target cleavage rate
1 | UCCUGGAUGUCGAUGCAUAGUAUUUAAUUA | 0.0256 ± 0.0092
2 | UCCUGGAUGUCGAAGCAUAAUAUUUAGUUA | 0.0097 ± 0.0039
3 | UCCUGGUACAGCUUGCAUAGUAUUUACUUA | 0.103 ± 0.025
4 | UCCUGGAUCAGCUUGCAUACUAUUUAGAAA | 0.0141 ± 0.0069
5 | UCCUGGAUCAGCUUGCAUAGUAUAAACAAA | 0.0772 ± 0.019
6 | UCCUGGAACAGCUUGCAUUGUAUUAAGUUA | 0.163 ± 0.026
7 | UCCUGGAUCAGCUUGCAUAGUAUAUACUUA | 0.0182 ± 0.0062
8 | UCCUGGAUGUCGAACGAUAGUAUUUAGUAA [g3:g14:cont:t1A] | < 0.0001
9 | UCCUGGAUGUGCUACCAUAGUAUUUAGAAA | 0.00379 ± 0.0038
10 | UCCUGGAUGUCCUUGCAUAGUAAAAAGUAA | 0.00651 ± 0.0043

Same assay, conditions: auxiliary factor: none (no GTSF1)

Row | Sequence | pre-steady-state target cleavage rate
11 | UCCUGGAUGUCGAACGUUAGUAUUUAGUAA | < 0.0001
12 | UCCUGGAUGUCGAAGCAUAUAUUUAGUUA | < 0.0001
13 | UCCUGGAUGUCGUUGCAUAGUUAAUAGUUA | 0.00434 ± 0.0022
14 | UCCUGGAUGUCGAACCAUAGUAUUUUGUAA | < 0.0001
15 | UCCUGGAACAGCUUCGAUAGUAUUUACAAA | < 0.0001
16 | UCCUGGAUGUCGAACGUUUGUAUUUAGUAA | < 0.0001
